Compound activity (PubChem)
An excerpt weighted towards active compounds, which were near 19% of everything screened.
TDP1 block: blocks human tyrosyl-DNA phosphodiesterase 1; recombinant TDP1, AlphaScreen DNA substrate cleavage; Potency, µM (highest dose often 130 µM), hits mostly inhibitors; 350,000 compounds, 0.28% hits; AID 485290; also: nearly all actives have a fitted effect of over 40% in size
Target sequence (Q9NUW8 whole entry, looked up): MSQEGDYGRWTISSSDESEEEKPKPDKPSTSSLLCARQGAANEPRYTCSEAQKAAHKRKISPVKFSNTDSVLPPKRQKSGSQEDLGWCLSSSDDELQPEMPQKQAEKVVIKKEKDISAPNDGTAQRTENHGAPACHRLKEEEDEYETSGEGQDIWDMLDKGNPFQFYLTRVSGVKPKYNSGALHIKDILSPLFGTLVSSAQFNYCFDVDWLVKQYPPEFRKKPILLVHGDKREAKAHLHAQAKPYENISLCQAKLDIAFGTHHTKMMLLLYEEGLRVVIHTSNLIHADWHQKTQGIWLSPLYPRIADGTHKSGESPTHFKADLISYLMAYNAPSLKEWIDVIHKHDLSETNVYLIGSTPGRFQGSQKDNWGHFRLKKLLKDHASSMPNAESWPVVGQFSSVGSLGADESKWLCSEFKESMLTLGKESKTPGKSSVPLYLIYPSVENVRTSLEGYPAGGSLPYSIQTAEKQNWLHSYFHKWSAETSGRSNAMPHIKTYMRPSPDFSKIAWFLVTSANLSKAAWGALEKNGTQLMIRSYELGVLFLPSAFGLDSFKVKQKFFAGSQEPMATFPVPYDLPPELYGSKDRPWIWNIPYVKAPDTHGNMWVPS
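AlphaScreen read-out: signal falls as enzyme removes the 3' tyrosine-FITC from a 5'-biotinylated DNA oligo (15 nM, 5 min, RT). Enzyme was E. coli-made recombinant Tdp1 at 1 nM, exposed to compound for 15 min beforehand; beads 10 ug/ml, 10 min.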
Gal4-VP16 FLuc: Gal4-VP16 reporter inhibition counter-screen; Drosophila S2 Gal4-VP16 UAS-luciferase, luminescence, 20 h; Potency, µM (titrated, usually from 53.6 µM), most hits filed as inhibitors; 310,000 compounds, 3.5% hits;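 also: Gal4-VP16 expression switched on by copper sulfate through the metallothionein promoter; nearly all actives have a fitted effect of over 50% in size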
TDP1 cell noCPT: qHTS for Inhibitors of human tyrosyl-DNA phosphodiesterase 1 (TDP1): qHTS in cells in absence of CPT; Potency, µM (top dose mostly 46.2 µM), most hits filed as inhibitors; DT40 Tdp1-/- hTDP1 cells, no CPT, ATP luminescence, 48 h; 420,000 compounds, 15% hits; also: nearly all actives have a fitted effect of over 55% in size
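Stably hTDP1-transfected Tdp1-null chicken DT40 cells were treated with library compounds minus camptothecin and grown for at least 48 hr at 37 °C, after which cellular ATP was quantified by luminescence.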
TDP1 cell CPT: DT40-hTDP1 cell growth loss with CPT; chicken DT40 Tdp1-/-;hTDP1 cells + 20 nM CPT, ATP luminescence, 48 h; Potency, µM (top dose mostly 46.2 µM), actives largely listed as inhibitors; 420,000 compounds, 12% hits; AID 686979; also: nearly all actives have a fitted effect of over 55% in size
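Chicken DT40 Tdp1-/- cells stably complemented with human TDP1 were seeded at 400 cells/well in medium containing 20 nM camptothecin, exposed to pin-transferred compounds, and grown at 37 °C for at least 48 hr. Viability was read as ATP luminescence.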
RORg inh: ROR gamma (mouse) transcription inhibition; Drosophila S2 Gal4-RORgamma UAS-luciferase reporter, 20 h; 310,000 compounds, 5.4% hits; Potency, µM (top dose mostly 53.6 µM), usual class: inhibitors; AID 2551; also: nearly all actives have a fitted effect of over 60% in size
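Drosophila Schneider cells stably carrying a metallothionein-driven Gal4 DBD–ROR gamma fusion and a UAS-Photinus luciferase reporter were exposed to compound for 1 hr, then induced with copper sulfate (700 uM final) for 20 hr at ambient temperature before luminescence reading.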
Numbers stand for hits; - = inactive; ? = inconclusive; . = not tested or not shown; ! = a repeat was not active; [ ] = dose if it differs, or a comment. Calls follow the shape of the dose curve; as a rule, active = well fitted curve in the direction sought with a large enough effect; inconclusive = small, poorly fitted or top-dose-only effect, or another doubt; inactive = no such curve, though single readings can be large; an effect the other way counts as inactive or inconclusive.

SMILES | TDP1 block | Gal4-VP16 FLuc | TDP1 cell noCPT | TDP1 cell CPT | RORg inh
O=C(O)c1cc(=O)c2c3nc4ccccc4oc-3cc(=O)c2[nH]1 | . | - | 11.2µM! | 25.1µM | -
Cc1cccc(N2CCN(C3=NC(=O)/C(=C\c4cn[nH]c4-c4ccccc4)S3)CC2)c1 | - | - | 2.1µM | 6.5µM | -
COc1ccc(C(C)(C)C)cc1NC(=O)CCn1[nH]c(=O)ccc1=O | - | . | - | - | .
CN(CC(=O)Nc1cccc(F)c1)C(=O)c1cn(-c2ccccc2)nc1-c1ccc(F)cc1 | - | . | ? | ? | .
COc1ncnc2c1ncn2CCCN(CCCc1ccccc1)CCCn1cnc2c(OC)ncnc21 | . | . | ? | - | .
Cc1ccc(-c2nn3c(-c4ccco4)nnc3c3ccccc23)cc1S(=O)(=O)NCC1CCCO1 (centres undefined) | - | - | 5.8µM | ? | ?
CC(=O)c1cccc(NC(=O)COC(=O)c2ccc(S(C)(=O)=O)c([N+](=O)[O-])c2)c1 | - | - | 10µM | 6.3µM | ?
CCc1ccccc1N(C)C(=O)c1ccc2c(=O)n3c(nc2c1)CCCCC3 | - | . | ? | ? | .
Cc1cc([N+](=O)[O-])nn1CC(=O)N/N=C/c1ccc(O)cc1O | - | - | 6.5µM | 8.2µM | ?
O=S(=O)(Nc1cc(Cl)ccc1-n1cncn1)c1cc(Br)ccc1Br | - | . | 5.8µM | 26µM | .
Cc1cc(N2CCN(c3cccc(C(F)(F)F)c3)CC2)n2nc(-c3ccccc3C)nc2n1 | - | . | 16µM | 18µM | .
C=CCn1c(SCC(=O)N2CCN(C(=O)c3ccco3)CC2)nc2sc(CC)cc2c1=O | - | - | ? | - | ?
Cc1cc(C)cc(NC(=O)OCCN2CCN(Cc3ccccc3)CCC2=O)c1 | - | - | 23µM | - | -
O=[N+]([O-])c1ccc(NCCNc2ccc([N+](=O)[O-])cc2)cc1 | . | . | - | - | .
Cc1ccccc1NC(=O)c1ccccc1NC(=O)c1ccccc1Cl | -[12.3 µM] | . | ? | ? | .
CC(=O)N1CCc2cc(S(=O)(=O)CCC(=O)N3CCN(c4ccccc4F)CC3)ccc21 | - | - | - | ? | -
Cc1c(C2(O)CCCCC2)[nH]c2cc(C(F)(F)F)ccc12 | - | . | 16.4µM | 20.6µM | .
Cc1nc2cc(C(=O)OCC(=O)NC(C)C(C)C)ccc2n1-c1ccccc1 (centres undefined) | - | 28.2µM | ? | - | -
COC(=O)c1c(-c2cccs2)csc1NC(=O)c1ccc(Cl)cc1 | - | . | - | 16µM | .
Cc1nc(-c2cccnc2)sc1C(=O)Nc1cccc(C(F)(F)F)c1 | - | - | 18µM | ? | ?
Cc1c(/C=N\NC(=O)C2COc3ccccc3O2)c2ccccc2n1C (centres undefined) | - | - | 0.92µM | 0.73µM | -
COc1cccc(NC(=O)c2cn(C)c(=O)c3cc(OC)c(OC)cc23)c1 | - | - | 14.6µM | 8.2µM | -
Cn1c2c(c(=O)n(C)c1=O)C(NC(=O)c1ccco1)(C(F)(F)F)C(=O)N2 (centres undefined) | - | - | - | - | -
COc1ccc(N(C(=O)c2ccco2)C(C(=O)NC2CCCCC2)c2ccccc2)cc1 (centres undefined) | . | . | 25.9µM | 16.4µM | .
COc1ccc2[nH]c(=O)c(C(c3nnnn3C(C)(C)C)N(Cc3ccco3)CC3CCCO3)cc2c1 (centres undefined) | - | - | - | - | -
SMILES | TDP1 block | Gal4-VP16 FLuc | TDP1 cell noCPT | TDP1 cell CPT | RORg inh
Cc1ccc(CNC(=S)Nc2ccc(NS(=O)(=O)c3ccc(C)cc3)cc2)cc1 | - | ? | 23µM | ? | ?
Cc1ccc(Cl)cc1N1CCN(S(=O)(=O)c2c(C)[nH]c(=O)[nH]c2=O)CC1 | - | - | - | - | -
CC(OC(=O)c1oc2ccccc2c1COc1ccccc1)C(N)=O (centres undefined) | - | - | - | ? | -
NC(=O)c1cccc(Nc2nc(C(N)COCc3ccccc3)cs2)n1 (centres undefined) | . | . | ? | 18µM | .
COc1ccc(CCNC(=O)C(=O)c2cn(CC(=O)N3CCCC3)c3ccccc23)cc1 | . | . | 20.6µM | - | .
O=C(C1CCCN(S(=O)(=O)c2ccc(Br)s2)C1)N1CCN(c2ccccc2F)CC1 (centres undefined) | - | . | 23µM | ? | .
COc1ccc(Br)cc1/C=c1\sc2nc(-c3ccco3)nn2c1=O | . | - | ? | ? | -
COc1ccccc1-c1cc(NC(C)=O)c2ncc(-c3cccc(C(C)=O)c3)n2c1 | . | . | 15µM | 23µM | .
CN(C)c1ncc2nc(-c3cccs3)c(=O)n(Cc3cccs3)c2n1 | . | - | - | - | -
O=C(N/N=C/c1cccs1)C(O)c1ccccc1 (centres undefined) | . | - | - | - | -
CCOCC(=O)Nc1ccc(C)c(Cl)c1 | - | - | - | ? | -
CC(=O)c1ccc(N2CCN(c3ncc(C(F)(F)F)cc3Cl)CC2)cc1 | - | ? | 29µM | ? | -
Cc1c(NC(=O)C(C)OC(=O)c2cccc(S(=O)(=O)N(C)C)c2)c(=O)n(-c2ccccc2)n1C (centres undefined) | - | - | - | - | -
CC(C)(C)OC(=O)C[C@H]1C/C=C\C[C@H](CC(=O)N[C@H](CO)Cc2ccccc2)C(=O)N[C@H](Cc2ccccc2)COC1=O | - | . | 23µM | 23µM | .
CC(C)C(=O)Nc1ncc(Cc2ccccc2Cl)s1 | - | - | - | - | ?
Cc1ccccc1NC(=O)CCCSc1nc2ccccc2s1 | - | 2.51µM | ? | ? | 12.6µM
Cc1nnc2c(N3CCN(c4ccccc4)CC3)nc3ccc(C(=O)c4ccccc4)cc3n12 | -[12.3 µM] | . | - | - | .
COc1ccccc1CNc1nc(-c2ccccc2OC)nc2ccccc12 | . | ? | 20.6µM | 18.4µM | ?
CCN(CC(=O)Nc1cc(Cl)ccc1-n1cncn1)Cc1nc2ccccc2c(=O)[nH]1 | - | . | - | - | .
C/C(=N\Nc1ccc(S(N)(=O)=O)cc1[N+](=O)[O-])c1ccco1 | . | - | ? | - | -
N#CC(C#N)=C1C=CC=CN1/C(=C\c1ccco1)C(=O)c1ccc(-c2ccccc2)cc1 | - | 3.2µM | 0.58µM | 0.92µM | 4µM
COc1ccc(OCC(=O)Nc2cc(NC(=O)c3ccco3)ccc2OC)cc1 | - | . | ? | - | .
O=C(Nc1cccc(Cl)c1Cl)c1cc(S(=O)(=O)N2CCC3(CC2)OCCO3)ccc1F | - | . | 23µM | ? | .
O=[N+]([O-])c1ccc2c(c1)C(=NO)c1cc(F)ccc1-2 | . | . | 11.6µM | 16.4µM | .
CCOC(=O)C1(Cc2ccccc2C(F)(F)F)CCN(C2CCN(C(C)C)CC2)CC1 | - | - | 23µM | 23µM | -
SMILES | TDP1 block | Gal4-VP16 FLuc | TDP1 cell noCPT | TDP1 cell CPT | RORg inh
CCn1c(COc2ccc(Cl)cc2Cl)nc2ccccc21 | -[12.3 µM] | . | ? | ? | .
N#Cc1ccccc1NC(=O)c1cc(=O)c2ccccc2o1 | - | - | ? | - | -
Cc1noc(NS(=O)(=O)c2ccc(NC(=O)Nc3ccc(Cl)c(Cl)c3)cc2)c1C | - | - | - | - | -
COc1cc(C(=O)N/N=C/c2sc(=O)n(-c3ccccc3)c2Cl)cc(OC)c1OC | - | ? | ? | ? | -
COc1ccc(OC)c2c1cc(C(=O)N[C@@H](Cc1ccccc1)C(=O)O)n2C | . | - | - | - | -
COC(=O)C1=C(C)NC(=S)N(C(C)=O)C1c1ccccc1 (centres undefined) | - | ? | - | - | ?
Cc1ccc(NC(=O)/C=C/c2cccs2)c([N+](=O)[O-])c1 | - | - | 23µM | 13µM | -
CCOC(=O)c1cc(-c2ccccc2)n(CCCC(=O)Nc2cccc(C)c2)c1C | - | . | 16µM | 16µM | .
CCN(C(=O)c1cc(OC)c(OC)c(OC)c1)C1CCCCC1 | . | . | 23µM | ? | .
